G9a inh: G9a (human) methyltransferase inhibition; Q96KQ7; G9a H3K9 monomethylation, AlphaScreen, 2 h; Potency, µM (highest dose often 102 µM), for the others: at the highest dose activity, negative = inhibition, actives largely listed as inhibitors; hit rate 8.8% among 350,000; AID 504332; also: % is scaled to controls: 0 for no effect and ±100 for the full control effect; nearly all actives have a fitted effect of over 75% in size
Target sequence (Q96KQ7 913-1193 limits assumed): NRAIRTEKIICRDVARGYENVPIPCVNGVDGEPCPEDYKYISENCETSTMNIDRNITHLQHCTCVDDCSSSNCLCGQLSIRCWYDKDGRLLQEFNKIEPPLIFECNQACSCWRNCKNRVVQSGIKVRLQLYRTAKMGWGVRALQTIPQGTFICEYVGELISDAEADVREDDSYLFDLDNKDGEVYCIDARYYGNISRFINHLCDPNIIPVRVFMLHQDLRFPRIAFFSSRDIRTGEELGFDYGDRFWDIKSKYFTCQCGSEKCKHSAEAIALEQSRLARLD
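Quantitative HTS format: methyltransferase activity on a biotin-tagged H3K9 peptide is measured by AlphaScreen, using a rabbit anti-monomethyl-H3K9 antibody with streptavidin donor and anti-IgG acceptor beads. Final levels are 20 nM enzyme, 500 nM peptide, 20 uM SAM; 2 h RT.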
Sfp inh: Sfp phosphopantetheinyl transferase inhibition; hit rate 3.5% among 310,000; Biochemical Sfp PPTase activity, qHTS; Potency, µM, inactives show largest response in the series, negative = inhibition, most hits filed as inhibitors; AID 1490;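 also: the enzyme is Sfp with the accession as filed and its product quenches rhodamine fluorescence; 0% = enzyme reaction without inhibitor and -100% = no enzyme wells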
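Step 1, compound plus 15 nM Sfp-PPTase, 15 min, room temperature. Step 2, add rhodamine-CoA (5 uM) and BHQ-2-YbbR (12.5 uM). Step 3, read 525/598 nm fluorescence at 0 and 30 min.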
JMJD2A Tudor inh: JMJD2A Tudor domain (human) inhibition; AID 504339; O75164; AlphaScreen JMJD2A-Tudor / H3K4me3 peptide binding; hit rate 4.4% among 390,000; Potency, µM (top dose mostly 114 µM), inactives show top-dose activity change, negative = inhibition, actives largely listed as inhibitors; also: % is scaled to controls: 0 for no effect and ±100 for the full control effect; nearly all actives have a fitted effect of over 50% in size
BAZ2B block: inhibitors of human BAZ2B bromodomain. AID 504333. hit rate 4.4% among 360,000. Q9UIF8. AlphaScreen BAZ2B-H3K14Ac peptide displacement. Potency, µM (titrated, usually from 114 µM), inactives show at the top dose activity change, negative = inhibition, actives largely listed as inhibitors; also: % is scaled to controls: 0 for no effect and ±100 for the full control effect; nearly all actives have a fitted effect of over 60% in size
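Multi-concentration screen (max 110 uM) measuring displacement of acetylated histone H3 peptide from BAZ2B by AlphaScreen, using 50 nM protein, 50 nM peptide and 10 ug/mL streptavidin donor plus Ni-chelate acceptor beads.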
HP1b chromo inh: blocks HP1-beta chromodomain binding to methylated histone tails. hit rate 0.56% among 390,000. AlphaScreen HP1-beta / biotin-H3K9me3 peptide binding. Potency, µM (top dose mostly 114 µM), without a hit: at the highest dose activity change, negative = inhibition, hits mostly inhibitors. AID 540317; also: nearly all actives have a fitted effect of over 70% in size
Target sequence (P83916 whole entry, looked up): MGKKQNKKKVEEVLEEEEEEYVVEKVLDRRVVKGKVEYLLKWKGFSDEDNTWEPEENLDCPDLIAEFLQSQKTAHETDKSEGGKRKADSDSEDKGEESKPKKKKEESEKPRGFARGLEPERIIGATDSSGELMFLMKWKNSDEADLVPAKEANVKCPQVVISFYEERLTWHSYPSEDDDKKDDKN
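AlphaScreen: HP1-beta (50 nM) preformed 30 min with biotin-H3(1-18)K9me3 peptide (50 nM) in PBS pH 7.4, 0.01% Tween-20. Compound added for 30 min at RT, then streptavidin donor/nickel chelate acceptor beads (10 ug/mL) for 30 min.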
* hit, by the source's call; ? = inconclusive; . = no result shown; ! = a repeat was not active; [ ] = another dose, or the depositor's remark. In the library only some 12% were active in any assay of this set; here they are far more common. Calls follow the shape of the dose curve; as a rule, active = well fitted curve in the direction sought with a large enough effect; inconclusive = small, poorly fitted or top-dose-only effect, or another doubt; inactive = no such curve, though single readings can be large; an effect the other way counts as inactive or inconclusive. Potency is read from the fitted curve at half-maximal effect.

SMILES | G9a inh | Sfp inh | JMJD2A Tudor inh | BAZ2B block | HP1b chromo inh
CC(C)(C)c1ccc(-c2n[nH]c(=S)n2C2CCCC2)cc1 | 7.94µM* | 4.7% | ? | 1.8% | 15.6%
COc1ccc(C(=O)C=Cc2cccs2)c(O)c1 | . | . | 44.7µM* | . | ?
COc1cc(CCC(=O)OCC(=O)N(CCC#N)c2ccccc2)cc(OC)c1OC | 11.1% | 17.1% | 4.1% | -9.3% | 10.0%
COc1ccc(C(=O)Nc2nnc(CC(=O)N/N=C/c3ccc(O)cc3O)s2)cc1 | -2.3% | -1.2% | . | -5.0% | .
O=[N+]([O-])c1cccc(CN2[C@@H](Cc3ccccc3)COCCS2(=O)=O)c1 | . | . | -12.0% | . | 37.0%
O=C(O)C(Cc1ccccc1)N1C(=O)/C(=C/c2ccccc2)SC1=S (stereo not given) | ? | -1.8% | ? | ? | -17.7%
COC(=O)[C@@H](N)Cc1ccc(O)c(O)c1 | 3.5%[59 µM] | 56.2µM* | -10.1% | 4.8% | 14.6%
O=C(NC1(C(F)(F)F)NC(=O)N(Cc2ccccc2)C1=O)c1cccnc1 (stereo not given) | 6.8% | 6.8% | -2.5% | ? | 25.5%
COc1ccc(-c2cn3c(C)c(C(=O)NCCN4CCOCC4)sc3n2)cc1 | 39.8µM* | -14.9% | ? | ? | 1.3%
Cc1ccc(O)c(N=Cc2ccc(C)s2)c1 | -50.1%[59 µM] | 56.2µM* | -6.2% | -29.1% | 41.6%
Clc1cc(Br)ccc1OCCOCCN1CCCC1 | 39.8µM* | -9.4% | 31.6µM* | ? | ?
O=C(N[C@@H](Cc1c[nH]c2ccccc12)C(=O)O)c1ccc(Cl)cc1 | 21.5% | 26.8% | -14.4% | 19.5% | 15.3%
CCOC(=O)c1cc(-c2ccco2)nn1-c1ccc(C)cc1 | 39.8µM* | ? | -30.0% | ? | -22.9%
O=C(/C=C/c1ccc(Cl)cc1Cl)N1CCN(c2ccccc2[N+](=O)[O-])CC1 | 39.8µM* | -20.1% | ? | ? | ?
O=C1C2Cc3c([nH]c4ccccc34)C(c3ccccc3)N2C(=O)C2Cc3c([nH]c4ccccc34)C(c3ccccc3)N12 (stereo not given) | . | -6.5% | . | . | .
COc1ccc(C(c2oc(CO)cc(=O)c2O)c2oc(CO)cc(=O)c2O)cc1OC | 20µM* | -32.7% | ? | 50.1µM* | 43.0%
CCCC(c1nnnn1Cc1ccc(OC)cc1)N1CCC(C(N)=O)CC1 (stereo not given) | 70.8µM* | 17.8% | -18.1% | ? | 28.5%
CC(=O)c1ccc(NC(=O)CSc2ccc(-c3ccc4c(c3)OCO4)nn2)cc1 | -3.3% | -4.4% | ? | 1.2% | 10.2%
CC(Cc1ccco1)NC(=O)c1cccc(S(=O)(=O)N(C)C)c1 (stereo not given) | 19.8% | -14.3% | -19.7% | 3.6% | -6.3%
Cc1ccc2sc(C)[n+](CCCS(=O)(=O)[O-])c2c1 | ? | 2.82µM* | 0.7% | 7.3% | 50.6%
O=C(NC1CCCCC1)c1c2c(nc3ccccc13)CCC2 | ? | -7.7% | -24.1% | 50.1µM* | 25.4%
CC1CC(=O)c2cnc(NCc3ccco3)nc2C1 (stereo not given) | -23.1%[12.7 µM] | 14.0% | -2.8% | -7.9% | 20.7%
O=c1c(-c2ccc(Cl)cc2)nc2cnc(N3CCNCC3)nc2n1Cc1ccc(F)cc1 | -6.2%[12.7 µM] | 44.7µM* | . | . | .
Cc1cc(NS(=O)(=O)c2ccc(NC(=O)C(CC(C)C)N3C(=O)c4ccccc4C3=O)cc2)nc(C)n1 (stereo not given) | ? | 12.4% | -28.4% | -28.3% | 28.1%
O=c1[nH]n(-c2ccccc2Cl)c(=O)c2ccccc12 | -6.1% | 2.5% | -3.5% | 2.9% | 24.6%
SMILES | G9a inh | Sfp inh | JMJD2A Tudor inh | BAZ2B block | HP1b chromo inh
O=C(CN1C(=O)COc2ccc(S(=O)(=O)NC3CCCC3)cc21)NCc1ccc(Cl)cc1 | -0.7%[59 µM] | . | -6.6% | 1.8% | 15.9%
C[N+]1(CCOC(=O)C2(c3ccccc3)CCCC2)CCCCC1 | -2.1% | 5.8% | -15.6% | -9.6% | 22.6%
Cc1ccc(-c2n[nH]c(=O)c3ccccc23)cc1S(=O)(=O)Nc1ccc(F)cc1 | 5.1% | -6.7% | -14.1% | -4.1% | -8.1%
COc1ccc2sc(-c3ccc(N(C)C)cc3)c(C#Cc3cncn3C)c2c1 | . | . | 22.4µM* | . | -26.7%
CC(C(=O)Nc1ccccc1C(F)(F)F)N1CCN(C)CC1 (stereo not given) | 3.1%[0.501 µM] | -20.3% | 25.1µM* | 79.4µM* | ?
CCOc1cc(CNc2ccccc2)cc(Br)c1OCc1ccc(F)cc1 | 74.1%[59 µM] | ? | 12.1% | -0.1% | 61.5%
CC(C)[C@@H](N)C(=O)N/N=C/c1ccc2nccnc2c1 | 5.62µM* | -22.3% | -6.5% | ? | 33.1%
COCC(=O)N(Cc1cc2cc(C)ccc2[nH]c1=O)c1cccc(C)c1C | 35.0% | 7.8% | 0.7% | -26.3% | 43.0%
O=C(COC(=O)c1ccc(Br)o1)Nc1cccc(S(=O)(=O)N2CCOCC2)c1 | . | . | -13.8% | . | 15.5%
COc1ccc(-c2nn(-c3ccccc3)cc2C2NC(=O)NC(C)=C2C(=O)OC(C)C)cc1OC (stereo not given) | -10.9%[59 µM] | . | -27.0% | -11.9% | 21.1%
CCN1CCN(C(=O)c2cc(-c3ccco3)nc3ccccc23)CC1 | ? | . | -35.2% | 70.8µM* | -3.5%
COc1ccc(C(=O)CSc2n[nH]c(-c3ccco3)n2)cc1 | ? | ? | -12.0% | -2.6% | 13.7%
COc1ccc(S(=O)(=O)N2CCN(CC(=O)Nc3ccc(C)c(F)c3)CC2)cc1 | 44.7µM* | -24.9% | -20.3% | 5.4% | 16.2%
O=C(NCc1ccccc1)c1ccc2c(c1)CCN2S(=O)(=O)c1ccccc1 | 3.9%[59 µM] | . | -16.0% | 1.3% | 1.6%
Nc1ncnc2c1ncn2[C@@H]1O[C@H](COP(=O)(O)OP(=O)(O)OP(=O)(O)OP(=O)(O)OC[C@@H]2O[C@H](n3cnc4c(N)ncnc43)[C@@H](O)[C@H]2O)[C@@H](O)[C@H]1O | 25.1µM*! | 11.8% | . | . | .
Cc1ccc([N+](=O)[O-])cc1NC(=O)C(C)N1CCCCC1 (stereo not given) | -41.1% | 0.3% | -17.7% | -7.8% | 29.3%
CC(=O)Nc1ccc(NC(=O)Cc2ccc(S(=O)(=O)N3CCCCC3)cc2)cc1 | 39.8µM* | . | -13.1% | -33.5% | 41.2%
O=C(CN1CCN(c2ccc(O)cc2)CC1)N1CCc2ccccc21 | 10µM* | 39.8µM* | 79.4µM* | -36.6% | ?
COc1ccc(CCN2CC(C(=O)Nc3cc(S(C)(=O)=O)ccc3Cl)CC2=O)cc1OC (stereo not given) | 7.1% | . | -11.0% | -6.5% | 8.9%
O=C(CN1CCN(Cc2ccccc2)CC1)N1CCCc2ccccc21 | ? | ? | 4.47µM* | 20µM* | ?
CCc1nc(N[C@@H](Cc2c[nH]c3ccccc23)C(=O)O)c2oc3ccccc3c2n1 | -38.3%[12.7 µM] | 15.2% | -20.2% | ? | 8.2%
O=C(NCc1n[nH]c(=S)n1-c1ccc(Br)cc1)c1ccc(S(=O)(=O)N2CCCCC2)cc1 | 7.94µM* | -12.4% | -33.1% | -19.1% | -15.1%
COC(=O)c1ccc(C(NC(=O)OCc2ccccc2)/C(=C/[C@@H](C)C(=O)NCc2ccc(C)o2)c2cccnc2)cc1 (stereo not given in full) | . | 20.4% | . | . | .
COC(=O)c1c(NC(=S)Nc2ccc(F)cc2[N+](=O)[O-])sc2c1CCCCC2 | 35.5µM* | 14.1µM* | ? | ? | -31.3%
Cc1cccc(C(=O)NCC(=O)OCC(=O)c2ccc3ccccc3c2)c1 | . | . | -16.2%[57.1 µM] | . | 21.0%[57 µM]
O=C(CN1c2cccc3cccc(c23)S1(=O)=O)Nc1ccc(S(=O)(=O)N2CCOCC2)cc1 | 7.94µM* | ? | -25.3% | -38.8% | 2.4%
